Our source for the log2 fold change values is the supplement of paper PMC10849652.

About 8,800 targets were measured; listed, in parts, are those with a hit and a random draw of the rest. About 0.5% of all pairs of compound and target were hits. Values without a mark were called inactive.

UniProt P61224, sequence (P61224 whole entry, looked up): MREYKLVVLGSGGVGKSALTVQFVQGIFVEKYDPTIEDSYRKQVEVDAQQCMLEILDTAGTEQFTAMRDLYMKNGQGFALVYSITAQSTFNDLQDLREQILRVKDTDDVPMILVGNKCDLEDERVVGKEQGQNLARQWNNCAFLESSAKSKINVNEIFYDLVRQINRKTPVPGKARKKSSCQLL
UniProt O94762, sequence (O94762 whole entry, looked up): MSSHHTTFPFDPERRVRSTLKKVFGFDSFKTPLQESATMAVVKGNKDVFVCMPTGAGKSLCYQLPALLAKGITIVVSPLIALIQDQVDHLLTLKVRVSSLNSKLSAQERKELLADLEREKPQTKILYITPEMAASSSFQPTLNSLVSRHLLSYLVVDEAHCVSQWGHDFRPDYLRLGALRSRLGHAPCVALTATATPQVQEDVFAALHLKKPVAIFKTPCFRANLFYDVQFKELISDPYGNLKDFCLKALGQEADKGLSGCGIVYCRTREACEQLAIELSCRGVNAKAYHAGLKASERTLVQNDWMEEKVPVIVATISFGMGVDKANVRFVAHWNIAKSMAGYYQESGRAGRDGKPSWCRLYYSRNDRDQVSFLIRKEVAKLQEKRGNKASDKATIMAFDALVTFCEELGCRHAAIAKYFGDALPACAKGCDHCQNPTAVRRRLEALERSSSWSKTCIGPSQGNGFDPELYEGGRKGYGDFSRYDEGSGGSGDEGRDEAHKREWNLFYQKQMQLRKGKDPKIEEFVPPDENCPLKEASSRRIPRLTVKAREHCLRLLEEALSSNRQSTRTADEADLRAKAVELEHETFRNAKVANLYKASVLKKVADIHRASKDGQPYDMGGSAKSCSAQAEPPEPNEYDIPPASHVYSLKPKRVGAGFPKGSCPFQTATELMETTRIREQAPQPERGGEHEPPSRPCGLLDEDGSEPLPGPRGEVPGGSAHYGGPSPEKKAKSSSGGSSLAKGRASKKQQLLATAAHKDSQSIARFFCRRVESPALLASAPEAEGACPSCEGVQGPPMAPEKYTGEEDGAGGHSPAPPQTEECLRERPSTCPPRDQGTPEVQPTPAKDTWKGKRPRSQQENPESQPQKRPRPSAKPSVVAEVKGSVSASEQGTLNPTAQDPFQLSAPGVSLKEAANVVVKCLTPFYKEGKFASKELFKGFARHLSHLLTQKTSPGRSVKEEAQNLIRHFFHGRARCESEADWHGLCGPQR
UniProt Q9UL25, sequence (Q9UL25 whole entry, looked up): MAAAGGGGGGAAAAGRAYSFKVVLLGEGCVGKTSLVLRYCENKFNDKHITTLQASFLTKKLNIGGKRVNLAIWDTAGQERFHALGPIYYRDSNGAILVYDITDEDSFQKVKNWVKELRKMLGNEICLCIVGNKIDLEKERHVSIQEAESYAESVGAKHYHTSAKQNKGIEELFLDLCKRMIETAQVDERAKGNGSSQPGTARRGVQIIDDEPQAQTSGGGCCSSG
UniProt Q13546, sequence (Q13546 whole entry, looked up): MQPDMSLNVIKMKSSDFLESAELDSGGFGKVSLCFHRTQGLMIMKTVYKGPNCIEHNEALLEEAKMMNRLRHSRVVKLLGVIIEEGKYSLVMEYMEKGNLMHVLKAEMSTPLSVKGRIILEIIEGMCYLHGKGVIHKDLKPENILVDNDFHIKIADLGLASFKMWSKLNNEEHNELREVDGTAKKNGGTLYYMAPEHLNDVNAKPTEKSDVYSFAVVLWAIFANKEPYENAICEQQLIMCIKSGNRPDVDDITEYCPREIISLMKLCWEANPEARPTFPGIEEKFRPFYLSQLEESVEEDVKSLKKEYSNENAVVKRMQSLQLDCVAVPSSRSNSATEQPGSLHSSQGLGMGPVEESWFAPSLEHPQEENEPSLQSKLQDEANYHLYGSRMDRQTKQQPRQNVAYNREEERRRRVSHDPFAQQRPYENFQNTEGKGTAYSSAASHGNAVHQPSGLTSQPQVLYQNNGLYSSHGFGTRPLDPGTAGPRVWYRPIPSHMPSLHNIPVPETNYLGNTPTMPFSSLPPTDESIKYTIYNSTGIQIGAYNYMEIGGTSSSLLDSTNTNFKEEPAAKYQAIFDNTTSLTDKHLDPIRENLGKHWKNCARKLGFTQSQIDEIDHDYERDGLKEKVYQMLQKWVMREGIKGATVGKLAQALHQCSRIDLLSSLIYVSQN
UniProt Q16576, sequence (Q16576 whole entry, looked up): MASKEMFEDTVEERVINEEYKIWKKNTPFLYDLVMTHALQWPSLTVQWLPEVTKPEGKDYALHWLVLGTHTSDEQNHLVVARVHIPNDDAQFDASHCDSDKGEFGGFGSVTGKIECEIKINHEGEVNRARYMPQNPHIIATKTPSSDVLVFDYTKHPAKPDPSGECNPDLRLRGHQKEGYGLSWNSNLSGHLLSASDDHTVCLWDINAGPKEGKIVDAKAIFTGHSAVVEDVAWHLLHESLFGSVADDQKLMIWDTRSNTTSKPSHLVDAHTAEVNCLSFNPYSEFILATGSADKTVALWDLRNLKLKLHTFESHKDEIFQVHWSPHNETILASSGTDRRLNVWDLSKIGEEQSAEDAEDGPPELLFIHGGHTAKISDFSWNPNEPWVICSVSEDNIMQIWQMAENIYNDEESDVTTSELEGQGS
UniProt O95248, sequence (O95248 whole entry, looked up): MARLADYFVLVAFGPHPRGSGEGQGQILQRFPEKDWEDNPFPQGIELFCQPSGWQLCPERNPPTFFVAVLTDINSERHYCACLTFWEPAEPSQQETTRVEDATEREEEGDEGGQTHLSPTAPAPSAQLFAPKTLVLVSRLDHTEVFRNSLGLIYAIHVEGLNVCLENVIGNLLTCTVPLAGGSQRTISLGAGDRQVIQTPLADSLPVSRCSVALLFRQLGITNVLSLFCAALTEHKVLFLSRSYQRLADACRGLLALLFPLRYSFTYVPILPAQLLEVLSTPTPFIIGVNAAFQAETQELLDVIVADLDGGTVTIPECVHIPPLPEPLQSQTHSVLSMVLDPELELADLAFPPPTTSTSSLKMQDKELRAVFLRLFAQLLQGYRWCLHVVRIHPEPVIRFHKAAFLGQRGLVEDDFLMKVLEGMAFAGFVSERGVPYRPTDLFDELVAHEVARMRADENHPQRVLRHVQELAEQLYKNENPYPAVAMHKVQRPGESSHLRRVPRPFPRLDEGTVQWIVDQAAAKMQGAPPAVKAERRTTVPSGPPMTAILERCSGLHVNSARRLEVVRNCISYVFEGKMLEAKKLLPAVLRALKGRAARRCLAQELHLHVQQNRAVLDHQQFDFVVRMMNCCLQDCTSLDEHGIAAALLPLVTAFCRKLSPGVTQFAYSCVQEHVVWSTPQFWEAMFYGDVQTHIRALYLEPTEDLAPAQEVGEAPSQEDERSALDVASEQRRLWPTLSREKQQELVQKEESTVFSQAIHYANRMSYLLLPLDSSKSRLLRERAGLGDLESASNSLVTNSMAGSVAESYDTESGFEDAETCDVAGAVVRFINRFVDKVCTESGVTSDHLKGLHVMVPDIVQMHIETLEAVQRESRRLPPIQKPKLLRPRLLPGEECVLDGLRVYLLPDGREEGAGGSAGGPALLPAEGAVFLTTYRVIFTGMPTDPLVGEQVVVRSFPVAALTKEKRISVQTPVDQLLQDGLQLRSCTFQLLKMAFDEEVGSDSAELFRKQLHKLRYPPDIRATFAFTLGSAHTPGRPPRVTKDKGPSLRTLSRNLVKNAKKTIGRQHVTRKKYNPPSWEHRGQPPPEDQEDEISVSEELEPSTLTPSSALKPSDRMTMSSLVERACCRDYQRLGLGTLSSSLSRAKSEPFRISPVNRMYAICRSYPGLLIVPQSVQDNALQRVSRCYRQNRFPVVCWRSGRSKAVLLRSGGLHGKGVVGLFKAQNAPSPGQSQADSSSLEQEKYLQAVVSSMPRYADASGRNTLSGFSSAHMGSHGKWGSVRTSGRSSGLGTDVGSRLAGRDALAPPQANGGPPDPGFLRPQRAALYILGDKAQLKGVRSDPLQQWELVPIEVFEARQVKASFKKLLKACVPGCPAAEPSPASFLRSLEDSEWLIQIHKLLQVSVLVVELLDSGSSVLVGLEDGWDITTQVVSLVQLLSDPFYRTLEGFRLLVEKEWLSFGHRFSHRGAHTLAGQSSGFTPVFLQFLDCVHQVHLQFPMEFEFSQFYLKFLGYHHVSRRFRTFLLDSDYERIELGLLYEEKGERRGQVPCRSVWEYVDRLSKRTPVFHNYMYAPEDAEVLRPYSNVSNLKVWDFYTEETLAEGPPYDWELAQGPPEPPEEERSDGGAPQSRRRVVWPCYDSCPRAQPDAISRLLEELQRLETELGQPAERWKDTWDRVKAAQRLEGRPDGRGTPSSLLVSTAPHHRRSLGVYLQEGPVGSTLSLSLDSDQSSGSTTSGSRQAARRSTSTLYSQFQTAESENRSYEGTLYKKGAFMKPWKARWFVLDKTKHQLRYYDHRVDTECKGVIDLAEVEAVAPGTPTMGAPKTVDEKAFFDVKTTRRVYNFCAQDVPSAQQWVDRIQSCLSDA
UniProt Q9H0R6, sequence (Q9H0R6 whole entry, looked up): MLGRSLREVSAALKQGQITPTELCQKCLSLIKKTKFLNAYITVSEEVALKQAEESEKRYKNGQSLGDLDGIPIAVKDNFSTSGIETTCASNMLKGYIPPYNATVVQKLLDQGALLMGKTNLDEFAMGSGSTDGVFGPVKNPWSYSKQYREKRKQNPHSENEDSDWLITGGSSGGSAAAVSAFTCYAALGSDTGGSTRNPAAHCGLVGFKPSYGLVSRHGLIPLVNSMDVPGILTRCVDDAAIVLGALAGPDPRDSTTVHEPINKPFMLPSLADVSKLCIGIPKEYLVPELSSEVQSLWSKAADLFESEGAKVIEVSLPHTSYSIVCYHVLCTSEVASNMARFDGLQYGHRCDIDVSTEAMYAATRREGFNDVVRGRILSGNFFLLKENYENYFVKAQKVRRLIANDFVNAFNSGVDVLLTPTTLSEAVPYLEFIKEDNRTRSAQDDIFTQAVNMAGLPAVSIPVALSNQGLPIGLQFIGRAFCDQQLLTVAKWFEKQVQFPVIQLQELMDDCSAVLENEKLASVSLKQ
UniProt Q9P0P0, sequence (Q9P0P0 whole entry, looked up): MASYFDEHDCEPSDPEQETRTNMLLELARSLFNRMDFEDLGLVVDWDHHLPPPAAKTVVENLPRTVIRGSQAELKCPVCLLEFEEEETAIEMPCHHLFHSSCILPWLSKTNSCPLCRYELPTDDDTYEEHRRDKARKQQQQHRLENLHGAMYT

Compound in the first experiment: CC1=C(C2=C(C=C1)C(=O)C3=CC=CC=C3N2CCCN)C
The experiment in a line: log2 fold change, soluble protein after heating vs DMSO (PISA); higher = thermal stabilisation; K562 lysate, 10 uM; active = over 0.2 and 3.5 SD of the protein, either way, in both replicates (recomputed). In short, it runs like this:
(§1)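 A 30 min treatment with 10 μM compound was applied to crude K562 extract at 1 mg/mL protein in PBS pH 7.4 with 1 mM MgCl2. Heating for 3 min spanned 48°C-58°C, after which aliquots were pooled, adjusted to 0.5% NP-40 at 4°C and spun at 21,000xg for 90 min. TMTpro 16plex LC-MS/MS of the supernatant, with channel sums equalised, gave values recorded as log-two fold change in thermal stability against solvent controls, from duplicates.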
As for RECQL5 (UniProt O94762), the log2 fold change was -0.066.
On the same count and under the same terms, the result for QRSL1 (UniProt Q9H0R6) reads -0.073.
Same read-out and setting: the result for SBF1 isoform 4 (UniProt O95248) reads -0.039.
As to RAP1B (UniProt P61224), the log2 fold change was 0.004.
On the same count and under the same terms, the result for RPS26P11 (UniProt Q5JNZ5) reads -0.034; that for RPL8 (UniProt P62917), -0.045.
As to RIPK1 (UniProt Q13546), the log2 fold change is -0.013.
Still for that read-out and setting: with RDX (UniProt P35241) the figure was -0.011; with RAB21 (UniProt Q9UL25), 0.021.
The same measure, in the same setting: the result for RBBP7 isoform 2 (UniProt Q16576) reads 0.011.

Compound in the next experiment: CC1=C(C=C(C=C1)NC(=O)C2=CC(=CC=C2)C(C)(C)C#N)NC3=CC4=C(C=C3)N=CN(C4=O)C
The experiment is described as above. The procedure, abridged:
as §1
Regarding SCML2 (UniProt Q9UQR0), the log2 fold change is -0.015.
The same measure, in the same setting: with SESN2 (UniProt P58004) the figure was 0.008; with RAF1 isoform 2 (UniProt P04049), 0.359 (active).
The same measure, in the same setting: the result for RFC3 (UniProt P40938) reads 0.002.
On the same count and under the same terms, with RPS4X (UniProt P62701) the figure was -0.008.
Regarding SEC24D isoform 2 (UniProt O94855), the log2 fold change was 0.019.
Same read-out and setting: the result for SCCPDH (UniProt Q8NBX0) reads 0.055; that for SEH1L isoform 1 (UniProt Q96EE3), 0.015; that for RTN4IP1 (UniProt Q8WWV3), -0.008.
Same read-out and setting: with RPAP1 (UniProt Q9BWH6) the figure was -0.013.
Same read-out and setting: with RIOK1 (UniProt Q9BRS2) the figure was 0.015.
For REXO4 (UniProt Q9GZR2), the log2 fold change is -0.043.
The same measure, in the same setting: with RNF181 (UniProt Q9P0P0) the figure was 0.03; with RBMX (UniProt P38159), -0.016; with RIOK3 (UniProt O14730), 0.001.
On the same count and under the same terms, the result for RNASEH2B (UniProt Q5TBB1) reads 0.005; that for SCD (UniProt O00767), 0.02.
Same read-out and setting: with RBM42 (UniProt Q9BTD8) the figure was -0.028; with RPL37A (UniProt P61513), 0.038.
On to RPN2 (UniProt P04844), for which the log2 fold change is -0.011.
On the same count and under the same terms, the result for RRAGA (UniProt Q7L523) reads 0.079; that for RIC1 (UniProt Q4ADV7), 0.113; that for RNASEL (UniProt Q05823), 0.01.
Take RECQL5 (UniProt O94762): the log2 fold change is -0.044.
As for QRSL1 (UniProt Q9H0R6), the log2 fold change is -0.041.
Regarding SBF1 isoform 4 (UniProt O95248), the log2 fold change is -0.012.
The same measure, in the same setting: with RAP1B (UniProt P61224) the figure was 0.008.
Same read-out and setting: with RPS26P11 (UniProt Q5JNZ5) the figure was 0.024.
On the same count and under the same terms, with RPL8 (UniProt P62917) the figure was -0.076.
Take RIPK1 (UniProt Q13546): the log2 fold change is 0.001.
RDX (UniProt P35241): the log2 fold change was -0.021.
RAB21 (UniProt Q9UL25): the log2 fold change is -0.023.
On the same count and under the same terms, with RBBP7 isoform 2 (UniProt Q16576) the figure was -0.002.

Compound in the next experiment: CC1=C(C=C(C=C1)NC(=O)C2=CC(=CC=C2)N(C)C)NC(=O)C3=CC=C(C=C3)O
The description is as above. The procedure, abridged:
as §1
SCML2 (UniProt Q9UQR0): the log2 fold change was -0.006.
On to SESN2 (UniProt P58004), for which the log2 fold change was 0.078.
On the same count and under the same terms, with RAF1 isoform 2 (UniProt P04049) the figure was 0; with RFC3 (UniProt P40938), 0.042.
Still for that read-out and setting: with RPS4X (UniProt P62701) the figure was -0.001; with SEC24D isoform 2 (UniProt O94855), -0.035.
The same measure, in the same setting: the result for SCCPDH (UniProt Q8NBX0) reads -0.098.
SEH1L isoform 1 (UniProt Q96EE3): the log2 fold change is 0.017.
Regarding RTN4IP1 (UniProt Q8WWV3), the log2 fold change was -0.015.
On the same count and under the same terms, the result for RPAP1 (UniProt Q9BWH6) reads 0.007.
Turning to RIOK1 (UniProt Q9BRS2), the log2 fold change was -0.009.
Still for that read-out and setting: with REXO4 (UniProt Q9GZR2) the figure was 0.056; with RNF181 (UniProt Q9P0P0), 0; with RBMX (UniProt P38159), -0.016.
Turning to RIOK3 (UniProt O14730), the log2 fold change is 0.011.
On the same count and under the same terms, with RNASEH2B (UniProt Q5TBB1) the figure was 0.025; with SCD (UniProt O00767), -0.085.
RBM42 (UniProt Q9BTD8): the log2 fold change was -0.005.
Same read-out and setting: with RPL37A (UniProt P61513) the figure was 0.004; with RPN2 (UniProt P04844), -0.015; with RRAGA (UniProt Q7L523), 0.343.
Same read-out and setting: with RIC1 (UniProt Q4ADV7) the figure was 0.027; with RNASEL (UniProt Q05823), 0.013; with RECQL5 (UniProt O94762), 0.035.
The same measure, in the same setting: the result for QRSL1 (UniProt Q9H0R6) reads 0.027; that for SBF1 isoform 4 (UniProt O95248), 0.054.
RAP1B (UniProt P61224): the log2 fold change was -0.017.
Still for that read-out and setting: with RPS26P11 (UniProt Q5JNZ5) the figure was 0.025; with RPL8 (UniProt P62917), -0.013; with RIPK1 (UniProt Q13546), -0.02.
As for RDX (UniProt P35241), the log2 fold change is -0.002.
Still for that read-out and setting: with RAB21 (UniProt Q9UL25) the figure was -0.002; with RBBP7 isoform 2 (UniProt Q16576), -0.001.
